Mtb betalactam – beta-lactam sensitization of Mtb H37Rv. M. tuberculosis H37Rv growth with meropenem, percent inhibition. inhibition, % at 25 µM. 0.27% of 330,000 active. AID 434955; call rule not given here;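 also: growth measured after seven days incubation then overnight dye step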
Rv3671c inh – inhibitors of M. tuberculosis serine protease Rv3671c. AID 2606. inhibition, % at 5.96 µM. 0.048% of 320,000 active. P9WHR9; in the data active = inhibition above about 38%;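 also: extracellular domain of Rv3671c used as enzyme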
Mtb FBA inh – Mtb fructose-bisphosphate aldolase inhibition. P9WQA3. purified M. tuberculosis FBA, fluorescence read-out. inhibition, % at 1 µM. 2.3% of 360,000 active. AID 588726; in the data active = inhibition above about 27%
GDH-TPI counter – GDH-TPI coupled enzyme inhibition counter-screen; GDH-TPI coupled enzyme counterscreen, NADH absorbance; inhibition, % at 4.8 µM; 1.2% of 360,000 active; AID 588335; in the data active = inhibition above about 30%
UGM FP inh – blocks M. tuberculosis UGM enzyme; P9WIQ1; purified UGM, fluorescence polarization probe displacement; inhibition, % at 10 µM; 0.06% of 320,000 active; AID 504406; in the data active = inhibition above about 10%, passing the limit was not always enough; inconclusive = no clear call, values can overlap the other calls
Target sequence (P9WIQ1 whole entry, looked up): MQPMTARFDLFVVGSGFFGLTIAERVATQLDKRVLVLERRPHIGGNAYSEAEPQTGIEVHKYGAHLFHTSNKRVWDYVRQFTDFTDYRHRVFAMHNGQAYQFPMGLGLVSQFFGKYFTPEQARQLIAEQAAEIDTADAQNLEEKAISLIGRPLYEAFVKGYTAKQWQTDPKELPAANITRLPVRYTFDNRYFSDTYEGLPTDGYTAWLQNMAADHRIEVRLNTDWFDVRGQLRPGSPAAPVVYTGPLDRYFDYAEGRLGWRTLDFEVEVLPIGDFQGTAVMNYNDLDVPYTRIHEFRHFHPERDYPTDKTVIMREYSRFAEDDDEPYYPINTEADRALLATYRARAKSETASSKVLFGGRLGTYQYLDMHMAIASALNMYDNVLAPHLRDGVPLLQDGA
SSB-PriA inh – K. pneumoniae PriA-SSBct interaction inhibition; 0.6% of 430,000 active; AlphaScreen SSBct-PriA binding, biotinylated peptide; AID 1272365; inhibition, % at 33 µM; in the data active = inhibition mostly above about 37%, no sharp cut-off; inactive = mostly below about 20%
Each line names hits and unclear results; the compound was inactive in the other large screens. Most compounds without a hit are left out; they make up all but 3.2% or so of the library.

CC1(C)Cc2cccc(OCC(=O)NCc3ccco3)c2O1	none (no result: Mtb betalactam, Rv3671c inh, Mtb FBA inh, GDH-TPI counter, UGM FP inh)
COC(=O)Oc1ccc(C=NNC(=O)CN(c2ccccc2Cl)S(C)(=O)=O)cc1OC	none (no result: Mtb betalactam, Rv3671c inh, Mtb FBA inh, GDH-TPI counter, UGM FP inh)
O=c1cc(CN2CCOCC2)c2cc(Cl)c(O)cc2o1	Mtb FBA inh active
CCOC(=O)C1C(=O)C=C(c2ccc(NS(C)(=O)=O)cc2)CC1c1ccco1 (centres undefined)	GDH-TPI counter 33
O=S(=O)(NCCn1nc(-c2ccsc2)cc1C1CC1)c1ccc(Cl)s1	none (no result: Mtb betalactam, Rv3671c inh, Mtb FBA inh, GDH-TPI counter, UGM FP inh)
N#C/C(=C/c1ccc(-c2ccc(F)c(Cl)c2)o1)c1nc2ccccc2[nH]1	none (no result: Mtb betalactam, Rv3671c inh, Mtb FBA inh, GDH-TPI counter, UGM FP inh)
O=C(Nc1ccccc1Cl)c1ccccc1Oc1ccc(C(F)(F)F)cc1[N+](=O)[O-]	SSB-PriA inh 47
O=[N+]([O-])c1ccc2[nH]c(O)c(N=NC3CS(=O)(=O)CC3O)c2c1 (centres undefined)	GDH-TPI counter 45.0
CCC(=O)NCCNC(=O)c1c(SC)nsc1SC	none
Cc1ccccc1N=C/C=C1\N(C)c2ccccc2C1(C)C	GDH-TPI counter 34.9
CC12CN3CCN(CC(C3)/C1=N\N=C1/C3CN4CCN(C3)CC1(C)C4)C2	Mtb FBA inh 113 (no result: SSB-PriA inh)
COc1ccc(-c2nc(C#N)c(NCCN(C)C)o2)cc1	Mtb FBA inh 123
COc1ccc(CNC(=O)COc2cc3c(c4oc(=O)cc(C)c24)CCC(C)(C)O3)c(OC)c1	Mtb FBA inh 34 (no result: Mtb betalactam, Rv3671c inh, UGM FP inh, SSB-PriA inh)
C=CCn1c(SCC(=O)Nc2ccc(OCC)cc2)nc2scc(-c3ccco3)c2c1=O	none (no result: Mtb betalactam, Rv3671c inh, Mtb FBA inh, GDH-TPI counter, UGM FP inh)
Cc1c(C(=O)O)sc2nc(-c3cccs3)cc(C(F)(F)F)c12	Mtb FBA inh 32.0
CN(C)CCCn1cnc2c(c1=N)C(c1ccccc1)c1ccc3ccccc3c1O2 (centres undefined)	SSB-PriA inh 51.0
O=[N+]([O-])c1ccc(-c2ccc(/C=N/c3c(-c4ccco4)nc4ccccn34)o2)cc1	GDH-TPI counter 49.2 (no result: SSB-PriA inh)
O=C(O)c1ccc(N2N=C(c3ccccc3)CC2c2ccccc2)cc1 (centres undefined)	Mtb FBA inh active, GDH-TPI counter 32
O=S(=O)(Nc1cnc(N2CCN(c3ccccc3)CC2)nc1)c1cccc(Cl)c1	none (no result: Mtb betalactam, Rv3671c inh, Mtb FBA inh, GDH-TPI counter, UGM FP inh)
NS(=O)(=O)c1ccc(CNC(=O)/C=C/c2ccccc2)cc1	none
O=C(NC(=S)N1CCOCC1)c1cccc([N+](=O)[O-])c1	none (no result: Mtb betalactam, Rv3671c inh, Mtb FBA inh, GDH-TPI counter, UGM FP inh)
CCS(=O)(=O)c1ccc(C=NNc2nc3ccccc3o2)cc1	GDH-TPI counter 37.0 (no result: Mtb betalactam, Rv3671c inh, UGM FP inh)
O=C(CSc1nc(-c2ccco2)cc(C(F)(F)F)n1)Nc1ccc2c(c1)OCO2	none
COC(=O)Nc1ccc(S(=O)(=O)NC[C@]2(OC)CCSC2)cc1	none (no result: Mtb betalactam, Rv3671c inh, Mtb FBA inh, GDH-TPI counter, UGM FP inh)
COc1cc(OC)c2c(-c3ccccc3)cc(=O)oc2c1C(CCN1CCN(c2ccccc2)CC1)c1ccc(N(C)C)cc1 (centres undefined)	SSB-PriA inh 55
O=C(Cn1ccc2ccccc21)N1CC(c2nc(-c3ccccn3)no2)C1	none (no result: Mtb betalactam, Rv3671c inh, Mtb FBA inh, GDH-TPI counter, UGM FP inh)
Nc1nc(N2C(=O)C3CC=CCC3C2=O)nn1-c1ccccc1 (centres undefined)	none
Cc1n[nH]c2ncc(C(=O)O)c(=O)n12	none (no result: Mtb betalactam, Rv3671c inh, Mtb FBA inh, GDH-TPI counter, UGM FP inh)
c1ccc(C2Nc3ccccc3-c3nc4ccccc4n32)cc1 (centres undefined)	Mtb FBA inh 139
CCN(CC)C(=O)c1ccc2c(c1)C1C(Cl)C(Sc3ccccc3[N+](=O)[O-])CC1C(C(=O)O)N2 (centres undefined)	SSB-PriA inh 63.6
COc1cc(O)c(C(CCN2CCN(c3ccccc3)CC2)c2ccc3c(c2)OCO3)c(OC)c1 (centres undefined)	SSB-PriA inh 42
COc1ccc(C2CC(c3cccc(F)c3)=NN2c2ccc(S(N)(=O)=O)cc2)cc1 (centres undefined)	Mtb FBA inh active (no result: Mtb betalactam, Rv3671c inh, UGM FP inh)
CC(=O)Nc1ccc(NC(=O)CSc2ccc3nnc(-c4ccccn4)n3n2)cc1	SSB-PriA inh 39
CC1CC(=NNc2ccc(S(N)(=O)=O)cc2[N+](=O)[O-])CC(C)(C)C1 (centres undefined)	SSB-PriA inh 52 (no result: Mtb betalactam, Rv3671c inh, Mtb FBA inh, GDH-TPI counter, UGM FP inh)
COc1cc2[nH]c3c(N4CCC(C(N)=O)CC4)ncnc3c2cc1OC	none (no result: Mtb FBA inh, GDH-TPI counter, SSB-PriA inh)
COCCn1c(SCC(=O)Nc2cccc(C(F)(F)F)c2)nnc1-c1c[nH]c2ccccc12	none (no result: Mtb betalactam, Rv3671c inh, Mtb FBA inh, GDH-TPI counter, UGM FP inh)
CC1=CC(c2ccccc2)n2nc(N3C(=O)c4ccccc4C3=O)nc2N1 (centres undefined)	Mtb FBA inh 30
Cc1ccc(/C(O)=C2\C(=O)C(=O)N(CCCN3CCOCC3)C2c2ccccc2F)cc1 (centres undefined)	none (no result: Mtb betalactam, Rv3671c inh, UGM FP inh, SSB-PriA inh)
